Compound activity as filed in PubChem BioAssay.
Shown are actives, neighbours in structure and some others; about 3.2% of the full set was active somewhere.
PAX8 reporter: lowers PAX8-driven luciferase in RMG-I cells | RMG-I TPO-luciferase reporter, SteadyGlo, 24 h | inhibition, % at 12.6 µM | hit rate 1.2% among 360,000 | AID 652154;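 active = mean replicate inhibition at least 60% with every replicate also reaching 60%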;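 note: luciferase light reporting Pax8 driven TPO promoter activity; plate controls were median of neutral control wells for no effect and mitoxantrone controls for full effect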
EWS-Fli block: blocks EWS/Fli oncoprotein-driven transcription | A673 NR0B1-luciferase reporter, viability-normalised | inhibition, % at 12.6 µM | hit rate 0.67% among 350,000 | AID 651661;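 active = mean inhibition of at least 50% after viability correction, with every replicate also passing that limit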;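 note: firefly luciferase signal divided by Alamar Blue viability fluorescence both relative to DMSO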
TROY signal inh: TROY signaling inhibition; hit rate 0.98% among 360,000; Q293 LMP1-TROYcd NF-kB luciferase reporter, 4 h; inhibition, % at 10 µM;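 active = compounds whose plate-normalised and pattern-corrected inhibition of the luciferase reporter signal at the single screening dose is 50% or more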
EBV LMP1 NFkB: Epstein-Barr LMP1 NF-kappaB reporter inhibition. LMP1-induced NF-kappaB luciferase reporter cells, luminescence. inhibition, % at 12.5 µM. hit rate 0.69% among 350,000. AID 504558; in the data active = inhibition above about 41%;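 note: 0% = neutral control wells and 100% = reference inhibitor control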
TWEAK-Fn14 inh: TWEAK-Fn14 signaling inhibition; hit rate 2% among 360,000; inhibition, % at 10 µM; AID 1159606; TWEAK-stimulated Fn14 reporter cells, luciferase luminescence, 8 h; in the data active = inhibition above about 50%
LGR2 inh: Drosophila LGR2 receptor signaling inhibition. HEK293 LGR2, CRE-luciferase, bursicon-stimulated, 4 h. inhibition, % at 9.99 µM. hit rate 0.35% among 380,000;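 active = drop in luminescence signal, shown as inhibition above about 50% in the replicate tests, limit read from the data, passing the limit was not always enough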;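 note: agonist challenge used bursicon conditioned medium at about half maximal strength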
An asterisk follows results filed as active; ? = inconclusive; . = no result shown.

SMILES	PAX8 reporter	EWS-Fli block	TROY signal inh	EBV LMP1 NFkB	TWEAK-Fn14 inh	LGR2 inh
NC(=O)COC(=O)CCCSc1nc2ccccc2s1	-3.6	11.6	44.2	-2.3	54.0*	3.8
CCN(CC)S(=O)(=O)c1ccc(NC(=O)C2CC(=O)N(c3ccc4c(c3)OCCO4)C2)cc1 (configuration not stated)	2.9	14.0	6.6	8.8	60.2*	6.7
C=CCn1c2ccccc2c2nnc(SCCCn3c(=O)[nH]c4ccccc43)nc21	.	.	68.4*	18.2	59.7*	.
CN1c2ccccc2C(C)(C)C12C=Cc1cc(O)ccc1O2 (configuration not stated)	.	7.3	34.3	-8.3	53.4*	17.9
CC(SCc1ccccc1)C(=O)Nc1ccc(F)cc1 (configuration not stated)	6.5	-14.8	3.7	-8.6	-0.9	-4.1
Cc1ccc2nc(N(CCCN(C)C)C(=O)c3ccc(S(=O)(=O)N(C)C)cc3)sc2c1	-19.2	.	-10.8	13.1	4.1	-13.9
O=[N+]([O-])c1ccc(O)c(C=Nc2ccc3c(c2)OCCO3)c1	-90.6	.	55.5*	14.3	67.4*	-43.4
C[C@@H]1CCCCO[C@@H](CN(C)Cc2ccc(C(F)(F)F)cc2)[C@@H](C)CN([C@@H](C)CO)C(=O)c2cc(NC(=O)Nc3ccc4c(c3)OCO4)ccc2O1	52.3	-19.5	.	.	.	15.7
CCOc1ccc(/C=C2/SC(=S)N(CCC(=O)Nc3ccc(C(=O)O)cc3)C2=O)cc1	.	-73.0	-59.4	-8.0	-72.1	1.0
O=C(Cc1ccccc1)N1CC(=O)N2[C@H](CO)[C@@H](c3ccc(-c4cccc(F)c4)cc3)[C@H]2C1	20.4	0.9	.	.	.	-1.9
O=C(O)c1cccc(NC(=O)c2cn(-c3ccccc3)nc2-c2ccc(F)cc2)c1	-6.8	-2.7	-31.0	81.8*	36.8	-18.2
CC(C)NC(=O)N(C)C[C@H]1Oc2cc(-c3cccnc3)ccc2S(=O)(=O)N([C@@H](C)CO)C[C@H]1C	.	-18.0	.	.	.	-1.2
C/C(=C\c1cccc(Cl)c1Cl)C(=O)c1c(C)cc(C)[nH]c1=O	-4.1	3.5	21.2	3.9	72.4*	10.7
O=C1C2C3C=CC(CC3)C2C(=O)N1c1ccccc1 (configuration not stated)	14.6	10.0	5.9	2.8	-8.4	8.5
CC1(C)CC(NS(=O)(=O)c2ccc(F)cc2)CC(C)(C)N1	-4.5	8.7	13.3	43.4*	3.2	-11.6
C[C@@H]1CN([C@@H](C)CO)C(=O)Cc2cc(NC(=O)Nc3ccccc3)ccc2O[C@H]1CN(C)S(=O)(=O)c1cccs1	5.1	-4.2	.	.	.	17.7
C[C@@H]1CCCCO[C@H](CN(C)Cc2ccc(C(F)(F)F)cc2)[C@@H](C)CN([C@H](C)CO)C(=O)c2cc(NC(=O)Nc3ccccc3)ccc2O1	19.5	7.6	.	.	.	8.5
N#Cc1ccc(CSc2nc(N)cc(=O)[nH]2)cc1	-12.0	10.4	17.7	16.5	71.7*	-6.2
Cc1cc(C)n(-c2ccc(C(=O)Nc3ccc(S(=O)(=O)NCc4ccco4)cc3)cc2)n1	48.8	.	38.1	13.0	59.3*	.
CCN(CC)c1ccc2nc3ccc(N)cc3[n+](-c3ccccc3)c2c1	.	28.2	-1.9	53.0*	11.0	58.6*
Nc1ccc(O)cc1C(=O)OCC(=O)c1ccc(C2CCCCC2)cc1	3.8	.	25.3	-2.9	102.2*	-14.5
Cc1ccc(C(=O)N/C(=C\c2ccc(-c3ccc(Br)cc3)o2)C(=O)NCCCN(C)C)cc1	94.7*	51.5*	-23.8	2.2	-278.6	?
CC(C)NC(=O)N(C)C[C@H]1Oc2ccc(NC(=O)CCCCCC(=O)Nc3ccccc3N)cc2CC(=O)N([C@@H](C)CO)C[C@@H]1C	-14.6	-8.8	.	.	.	1.0
COCC(=O)N(C)C[C@@H]1Oc2ncc(Br)cc2C(=O)N([C@H](C)CO)C[C@@H]1C	-12.4	-11.4	.	.	.	-5.9
CCCCCc1ccc(OCCCC[n+]2ccccc2)c(CCCCC)c1	.	.	36.6	55.2*	50.1*	.
CCCCNC(=O)c1sc(=S)n2c1[nH]c(=O)c1ccccc12	18.0	.	56.4*	-3.1	-19.3	.
O=C(NC1CCCC1)[C@H]1[C@H](CO)[C@H]2Cn3c(ccc(-c4ccncc4)c3=O)[C@H]2N1CCc1ccccc1	5.6	-1.7	.	.	.	21.1
N#C[C@H]1[C@H](c2ccc(C#CC3CCCC3)cc2)[C@H](CO)N1C(=O)Nc1ccc(F)cc1	55.0	26.9	.	.	.	1.6
